The numbers were not newly measured in PubChem BioAssay AID977611, which cites them from elsewhere.

The term Kd denotes the constant that tells how readily two partners part at equilibrium.

The data set can be described thus: PubChem AID 977611. Conditions: PDB protein-ligand complexes, literature Kd.

About 3,900 (100%) of roughly 3,900 compounds were called active. No cut-off is given here; in the data, nearly all actives have Kd up to about 4200 µM. So high a share suggests a set chosen from earlier hits. The list shows a part of the results. Where a SMILES comes first, the peptide text is derived from it. Non-standard residues stand in square brackets, D forms with d. Square brackets hold non-standard residues; d marks the D form. Residues, ends and D or L forms follow the SMILES beside them. Peptide text beside a SMILES is read from it. [ ]: non-standard residue; d: D form. The star is where a group is joined. Lys(Me3) = C[N+](C)(C)CCCC[C@H](N)C(=O)O; Orn(CH(NH2)2) = NC(N)NCCC[C@H](N)C(=O)O; X1 = C[C@H](Cc1ccc(O)cc1)N*; Nva = CCC[C@H](N)C(=O)O

For the compound `CC[C@H](C)[C@H](NC(=O)[C@H](CCC(=O)O)NC(=O)[C@H](CCC(=O)O)NC(=O)[C@@H](N)CC(=O)O)C(=O)N[C@@H](CCC(=O)O)C(=O)N[C@@H](CCCNC(N)N)C(=O)N[C@@H](CCC(N)=O)C(=O)N[C@@H](CC(C)C)C(=O)N[C@@H](CCCCN)C(=O)N[C@@H](C)C(=O)N[C@@H](CC(C)C)C(=O)NCC(=O)N[C@H](C(=O)N[C@@H](CC(=O)O)C(=O)O)C(C)C` (H-DEEIE[Orn(CH(NH2)2)]QLKALGVD-OH), the Kd (protein: Vacuolar protein sorting-associating protein 4B, PDB entry 2jqk) is 402 µM (active).

`CC[C@H](C)[C@H](NC(=O)[C@@H](N)CCCNC(N)N)C(=O)N[C@@H](CO)C(=O)N[C@@H](C)C(=O)N[C@@H](CC(=O)O)C(=O)N[C@@H](C)C(=O)N[C@@H](CCSC)C(=O)N[C@@H](CCSC)C(=O)N[C@@H](CCC(N)=O)C(=O)N[C@@H](C)C(=O)N[C@@H](CC(C)C)C(=O)N[C@@H](CC(C)C)C(=O)NCC(=O)N[C@@H](C)C(=O)N[C@@H](CCCNC(N)N)C(=O)N[C@@H](C)C(=O)N[C@@H](CCCCN)C(=O)O` (H-[Orn(CH(NH2)2)]ISADAMMQALLGA[Orn(CH(NH2)2)]AK-OH): the Kd was 2000 µM (active) (protein: Regulatory Domain of Human Cardiac Troponin C and Ca2+, PDB entry 2krd); 154 µM (active) (protein: human Cardiac Troponin-C(cNTnCCa2+), PDB entry 1mxl).

For `CC[C@H](C)[C@H](NC(=O)[C@H](C)NC(=O)[C@H](CC(C)C)NC(=O)[C@H](CCC(N)=O)NC(=O)[C@H](CCCNC(N)N)NC(=O)CNC(=O)[C@@H](NC(=O)[C@H](CCC(N)=O)NC(=O)CN)C(C)C)C(=O)N[C@H](C(=O)NCC(=O)N[C@@H](CC(=O)O)C(=O)N[C@@H](CC(=O)O)C(=O)N[C@H](C(=O)N[C@@H](CC(N)=O)C(=O)N[C@@H](CCCNC(N)N)C(=O)O)[C@@H](C)CC)[C@@H](C)CC`, where the note is “protein: BCL-XL, PDB entry 1bxl”, the Kd was 0.34 µM (active).

`CSCC[C@H](NC(=O)CNC(=O)[C@H](C)NC(=O)[C@@H](N)CCC(=O)O)C(=O)N[C@H](C(=O)N[C@@H](CC(C)C)C(=O)NCC(=O)N[C@@H](C)C(=O)N[C@@H](CCCNC(N)N)C(=O)N[C@@H](CCCCN)C(=O)N[C@@H](CC(C)C)C(=O)N[C@@H](CCCCN)C(=O)N[C@@H](CCCCN)C(=O)N[C@@H](CC(C)C)C(=O)NCC(=O)O)[C@@H](C)O` (H-EAGMTLGA[Orn(CH(NH2)2)]KLKKLG-OH): the Kd (protein: Importin subunit alpha-2, PDB entry 3btr) is 5 µM (active).

For the compound `COc1ccc2c(c1OC)CN(C)c1c-2ccc2cc3c(cc12)OCO3`, the Kd (protein: Chitinase A, PDB entry 3arw) was 0.7 µM (active).

Consider `O=C(O)[C@@H]1COc2ccccc2O1`, for which the Kd (protein: Pantothenate synthetase (T2A, E77G mutation), PDB entry 4de5) is 700 µM (active) and the Kd (protein: Pantothenate synthetase (T2A, E77G mutation), PDB entry 4g5f) is 900 µM (active).

As for `CC(=O)NCCCC[C@H](NC(=O)[C@H](CCCNC(N)N)NC(=O)CNC(=O)[C@H](Cc1ccc(O)cc1)NC(=O)[C@@H](N)CO)C(=O)N[C@@H](CCCCN)C(=O)N[C@@H](CCCNC(N)N)C(=O)N[C@@H](CCCNC(N)N)C(=O)N[C@@H](CCC(N)=O)C(=O)N[C@@H](CCCNC(N)N)C(=O)N[C@@H](CS)C(=O)O` (H-SYG[Orn(CH(NH2)2)]K(Ac)K[Orn(CH(NH2)2)][Orn(CH(NH2)2)]Q[Orn(CH(NH2)2)]C-OH), the Kd (protein: p300/CBP-associated factor (PCAF), PDB entry 1jm4) is 10 µM (active).

In the case of `CC(C)C[C@H](NC(=O)[C@H](CCCNC(N)N)NC(=O)[C@H](CCC(N)=O)NC(=O)[C@H](Cc1ccc(O)cc1)NC(=O)[C@@H](N)CC(=O)O)C(=O)O` (H-DYQ[Orn(CH(NH2)2)]L-OH), the Kd (protein: AP-3 complex subunit mu-1, PDB entry 4ikn) is 14 µM (active).

For `CC(C)C[C@H](NC(=O)[C@H](CCC(N)=O)NC(=O)[C@H](CS)NC(=O)[C@H](CO)NC(=O)[C@@H](N)CC(C)C)C(=O)N[C@@H](Cc1ccc(O)cc1)C(=O)N[C@@H](CCC(N)=O)C(=O)N[C@@H](CCCNC(N)N)C(=O)O` (H-LSCQLYQ[Orn(CH(NH2)2)]-OH), the Kd (protein: Thymidylate synthase, PDB entry 3n5e) is 0.151 µM (active).

On to `CSCC[C@H](N)C(=O)N[C@@H](C)C(=O)N[C@@H](CO)C(=O)O` (H-Met-Ala-Ser-OH), for which, for the setting “protein: human-like mitochondrial peptide deformylase (G47C, L112E mutant), PDB entry 4je8”, the Kd was 6.1 µM (active).

As to H-AEDDVE-OH, the Kd (protein: AH RECEPTOR-INTERACTING PROTEIN, PDB entry 4apo) was 12.3 µM (active).

On to `CC(C)[C@H](NC(=O)[C@H](CC(=O)O)NC(=O)[C@@H](NC(=O)[C@H](CC(=O)O)NC(=O)[C@H](CO[P+](O)(O)O)NC(=O)[C@@H](N)CC(=O)O)[C@@H](C)O[P+](O)(O)O)C(=O)N[C@@H](CCC(=O)O)C(=O)N[C@@H](CCC(=O)O)C(=O)O`, for which, under “protein: DNA topoisomerase 2-binding protein 1, PDB entry 3ueo”, the Kd is 94 µM (active).

For `CSCC[C@H](NC(=O)[C@H](CCCNC(N)N)NC(=O)[C@H](CO)NC(=O)[C@H](C)N)C(=O)N[C@@H](CCC(=O)O)C(=O)N[C@@H](CCC(=O)O)C(=O)N[C@H](C(=O)N[C@@H](CC(=O)O)C(=O)O)C(C)C` (H-AS[Orn(CH(NH2)2)]MEEVD-OH), the Kd (protein: Protein UNC-45, PDB entry 4i2z) was 13.5 µM (active).

`CCC[C@H](NC(=O)[C@@H](N)CO)C(=O)N[C@@H](CCSC)C(=O)N[C@@H](C)C(=O)N[C@@H](CCC(=O)O)C(=O)N[C@H](C(=O)N[C@@H](CC(=O)O)C(=O)O)C(C)C` (H-S[Nva]MAEVD-OH): under “protein: AH RECEPTOR-INTERACTING PROTEIN, PDB entry 4aif”, the Kd was 14.4 µM (active).

Consider `CC(=O)N[C@@H](CC(=O)O)C(=O)N[C@@H](CCC(=O)O)C(=O)N[C@H](C(=O)N[C@@H](CC(=O)O)[C@@H](C)O)C(C)C`, for which the Kd (protein: Procaspase-3 (D175A mutation), PDB entry 4jr0) was 0.0063 µM (active).

As to `CSCC[C@H](NC(=O)[C@H](CCC(=O)O)NC(=O)[C@@H](NC(=O)[C@H](CC(=O)O)NC(=O)[C@H](C)N)[C@@H](C)O)C(=O)N[C@@H](CCC(=O)O)C(=O)N[C@@H](CCC(=O)O)C(=O)N[C@H](C(=O)N[C@@H](CC(=O)O)C(=O)O)C(C)C` (H-ADTEMEEVD-OH), the Kd (protein: TPR repeat-containing protein associated with Hsp90, PDB entry 2lsv) was 5.41 µM (active).

For `CSCC[C@H](NC(=O)[C@@H]1CCCN1C(=O)[C@@H](N)[C@@H](C)O)C(=O)N[C@H](C(=O)N[C@@H](CC(N)=O)C(=O)N[C@@H](CCCNC(N)N)C(=O)N[C@@H](CCC(=O)O)C(=O)N[C@@H](CC(N)=O)C(=O)N[C@@H](CCCCN)C(=O)O)C(C)C` (H-TPMVN[Orn(CH(NH2)2)]ENK-OH), the Kd (protein: STAM2 SH3 domain, PDB entry 1uj0) is 27 µM (active).

Turning to `CSCC[C@H](NC(=O)[C@H](CCCCN)NC(=O)[C@H](CCC(=O)O)NC(=O)[C@H](CCCCN)NC(=O)[C@H](CCCNC(N)N)NC(=O)[C@@H]1CCCN1C(=O)[C@@H]1CCCN1C(=O)[C@@H](NC(=O)[C@H](CC(C)C)NC(=O)[C@@H]1CCCN1C(=O)[C@@H]1CCCN1C(=O)[C@H](CCC(N)=O)NC(=O)CN)C(C)C)C(=O)N[C@@H](CCCNC(N)N)C(=O)NCC(=O)N[C@@H](CCCCN)C(=O)O` (H-GQPPLVPP[Orn(CH(NH2)2)]KEKM[Orn(CH(NH2)2)]GK-OH), where the note is “protein: Grb2-related adaptor protein 2(SH3 domain), PDB entry 1uti”, the Kd is 2.4 µM (active).

Regarding `CC(C)C[C@H](NC(=O)[C@H](CCC(=O)O)NC(=O)CNC(=O)[C@@H](NC(=O)[C@H](CO[P+](O)(O)O)NC(=O)[C@@H]1CCCN1C(=O)[C@H](CC(=O)O)NC(=O)[C@@H](NC(=O)[C@H](CCC(=O)O)NC(=O)[C@@H](N)CCCCN)C(C)C)[C@@H](C)O)C(=O)N[C@@H](CCC(N)=O)C(=O)O`, the Kd (protein: Kelch-like ECH-associated protein 1, PDB entry 3wdz) was 0.12 µM (active).

Turning to `CC(C)C[C@H](NC(=O)[C@H](CCCNC(N)N)NC(=O)[C@@H](N)CCCNC(N)N)C(=O)N[C@@H](CCC(N)=O)C(=O)N[C@@H](CCCCN)C(=O)NCC(=O)N[C@@H](CC(N)=O)C(=O)N[C@@H](CC(C)C)C(=O)N1CCC[C@H]1C(=O)N[C@H](C(=O)N[C@@H](CCCNC(N)N)C(=O)O)C(C)C` (H-[Orn(CH(NH2)2)][Orn(CH(NH2)2)]LQKGNLPV[Orn(CH(NH2)2)]-OH), the Kd (protein: ERK2, PDB entry 2fys) is 44 µM (active).

In the case of `CC[C@H](C)[C@H](N)C(=O)N[C@@H](CCC(N)=O)C(=O)N1CCC[C@H]1C(=O)N1CCC[C@H]1C(=O)N1CCC[C@H]1C(=O)N[C@H](C(=O)N[C@@H](CC(N)=O)C(=O)N[C@@H](CCCNC(N)N)C(=O)N[C@@H](CC(N)=O)C(=O)N[C@@H](CC(C)C)C(=O)N[C@@H](CCCCN)C(=O)N1CCC[C@H]1C(=O)N[C@@H](CC(=O)O)C(=O)N[C@H](C=O)CCCNC(N)N)C(C)C` (H-IQPPPVN[Orn(CH(NH2)2)]NLKPD[Orn(CH(NH2)2)]-aldehyde), the Kd (protein: GROWTH FACTOR RECEPTOR-BOUND PROTEIN 2 SH3 DOMAIN, PDB entry 2vwf) was 8.7 µM (active).

With `CN1C=CN(CCCN2c3ccccc3Sc3ccc(C(F)(F)F)cc32)C=C1`, the Kd (protein: human calmodulin (CaM), PDB entry 1ctr) is 1 µM (active).

Regarding `COC(=O)c1cc(N)cc(-c2c(C)noc2C)c1`, the Kd (protein: ATPase family AAA domain-containing protein 2 ATAD2A bromodomain, PDB entry 4tte) is 202 µM (active).

On to `Cn1cc(O[C@@H]2O[C@H](CO)[C@H](O)[C@H](O)[C@H]2O)c2ccccc21`, for which the Kd (protein: PA-I galactophilic lectin, PDB entry 4ljh) is 19.4 µM (active).

For the compound `CC(=O)NCCCC[C@H](NC(=O)[C@@H](NC(=O)CNC(=O)CNC(=O)[C@@H](NC(=O)[C@@H](N)CO)[C@@H](C)O)C(C)C)C(=O)N[C@@H](CCCCN)C(=O)N1CCC[C@H]1C(=O)N[C@@H](Cc1cnc[nH]1)C(=O)N[C@@H](CCCNC(N)N)C(=O)N[C@@H](Cc1ccc(O)cc1)C(=O)N[C@@H](CCCCN)C(=O)N[C@@H](CS)C(=O)O`, for the setting “protein: Histone acetyltransferase PCAF, PDB entry 2rnx”, the Kd was 402 µM (active).

On to `CC(C)[C@H](NC(=O)CNC(=O)CNC(=O)[C@@H](NC(=O)[C@H](C)N)[C@@H](C)O)C(=O)N[C@@H](CCCC[N+](C)(C)C)C(=O)N[C@@H](CCCCN)C(=O)N1CCC[C@H]1C(=O)N[C@@H](Cc1cnc[nH]1)C(=O)N[C@@H](CCCNC(N)N)C(=O)N[C@H](C)Cc1ccc(O)cc1` (H-ATGGV[Lys(Me3)]KPH[Orn(CH(NH2)2)]-X1), for which, under “protein: PHD finger protein 1, PDB entry 2m0o”, the dissociation constant Kd was 4.2 µM (active).

Turning to `CC[C@H](C)[C@H](NC(=O)[C@H](Cc1cnc[nH]1)NC(=O)[C@@H](NC(=O)[C@H](CCCNC(N)N)NC(=O)[C@H](CCCCN)NC(=O)[C@@H](N)CCCNC(N)N)[C@@H](C)CC)C(=O)NCC(=O)N1CCC[C@H]1C(=O)NCC(=O)N[C@@H](CCCNC(N)N)C(=O)N[C@@H](C)C(=O)N[C@@H](Cc1ccccc1)C(=O)N[C@@H](Cc1ccc(O)cc1)C(=O)N[C@@H](C)C(=O)N[C@H](C=O)[C@@H](C)O`, for the setting “protein: anti-HIV-1 Fab 537-10D, PDB entry 3ghe”, the Kd is 1.3 µM (active).
